CYP2C9 inhib: inhibitors of human CYP2C9; CYP2C9 Supersomes, luciferin-H conversion, luminescence; inhibition, % at 5 µM; 20% of 96,000 active;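 active = blocking of liver enzyme CYP2C9 beyond about 50% at 5 µM, limit read from the data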
Target sequence (P11712 whole entry, looked up): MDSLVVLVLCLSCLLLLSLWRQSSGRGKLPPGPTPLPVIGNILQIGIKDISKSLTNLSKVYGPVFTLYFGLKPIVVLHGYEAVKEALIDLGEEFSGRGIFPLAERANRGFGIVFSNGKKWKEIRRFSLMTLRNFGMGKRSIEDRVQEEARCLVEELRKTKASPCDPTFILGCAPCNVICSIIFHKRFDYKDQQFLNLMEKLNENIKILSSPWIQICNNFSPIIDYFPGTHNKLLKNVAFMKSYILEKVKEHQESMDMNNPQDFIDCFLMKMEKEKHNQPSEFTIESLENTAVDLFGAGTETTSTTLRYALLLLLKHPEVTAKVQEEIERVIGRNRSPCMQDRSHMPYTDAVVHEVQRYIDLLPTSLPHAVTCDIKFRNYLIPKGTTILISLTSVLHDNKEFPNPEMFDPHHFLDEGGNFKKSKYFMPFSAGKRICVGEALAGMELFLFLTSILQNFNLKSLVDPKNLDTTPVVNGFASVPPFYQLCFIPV
CYP2C19 inh: blocks human cytochrome P450 2C19. inhibition, % at 5 µM. 21% of 96,000 active. CYP2C19 Supersomes, luciferin-H EGE luminescence, 30 min;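 active = CYP2C19 inhibition above a set limit at 5 µM in the primary screen, cut at about 50% in these data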;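 note: plate controls were negative control wells for no effect and 2.5 mM tranylcypromine positive control for full effect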
CYP2C9 act: CYP2C9 (human) activation. 1.4% of 96,000 active. activation factor at 5 µM. P11712. recombinant CYP2C9, luciferin-H conversion, luminescence; hits give high values; factor 1 = untreated enzyme, 0 = blocked;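 active = activation factor of 2 or more for CYP2C9 at a 5 µM dose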;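 note: 0 = sulfaphenazole-blocked wells and 1 = vehicle-only wells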
CYP2C19 activ: increases human CYP2C19 enzyme activity; P33261; recombinant CYP2C19, luciferin-H EGE luminescence; hits give high values; 0 = fully inhibited enzyme, 1 = untreated enzyme; activation factor at 5 µM; 96,000 tested, under 10 active; AID 1025;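 active = activation factor of at least 2 at 5 µM in the primary screen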;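 note: 0 = wells with 2.5 mM tranylcypromine and 1 = vehicle-only wells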
sEH inh: soluble epoxide hydrolase (human) inhibition. inhibition, % at 2 µM. AID 707. P34913. recombinant human sEH enzymatic activity assay. 0.34% of 91,000 active; in the data active = inhibition above about 80%
sEH activator: activators of human soluble epoxide hydrolase | activation, % at 2 µM | purified human sEH enzymatic activity, activator screen | 0.04% of 91,000 active | P34913; in the data active = activation above about 37%
* marks the source's active call; other numbers are inactive results; . = not tested or not shown. The list is not random: actives were taken first. Their share in the collection is about 27%.

SMILES	CYP2C9 inhib	CYP2C19 inh	CYP2C9 act	CYP2C19 activ	sEH inh	sEH activator
O=C1C2ON(c3ccccc3)C(c3ccncc3)C2C(=O)N1c1ccc(Br)cc1 (configuration not stated)	99*	100*	0	0	4	-4
CC(=O)C1=C(C)NC(SCC(N)=O)=C(C#N)C1c1cccs1 (configuration not stated)	3	1	1	1	2	-1
Cc1cc(N2CCN(c3ccc(F)cc3)CC2)nc(-c2ccccc2)n1	.	.	.	.	-6	6
O=C(Nc1cnn(C23CC4CC(CC(C4)C2)C3)c1)c1cnn2cccnc12	-15	0	1.1	1	6	-4
COCCn1c(SCC(=O)Nc2sccc2C(N)=O)nc2cc(Cl)ccc2c1=O	60*	45	0.4	0.5	-4	5
COc1c2c(nc3occc13)C(CC=C(C)C)(OC)C(O)CC2 (configuration not stated)	.	.	.	.	-1	1
Cc1cc(NS(=O)(=O)c2ccc(NC(=O)CCCOc3ccc(Cl)cc3)cc2)no1	58*	22	0.4	0.8	6	-5
COc1cc(OC)cc(OCC(O)Cn2cnc3cc(C)c(C)cc32)c1 (configuration not stated)	57*	85*	0.4	0.2	4	-5
Cc1cccc(N2CCN(C(=O)CCNS(=O)(=O)c3ccc4c(c3)CCC(=O)N4)CC2)c1C	58*	-3	0.4	1	.	.
CCOc1ccc(N2C(=O)c3cccnc3C2Nc2ccc(Cl)cc2)cc1 (configuration not stated)	27	46	0.7	0.5	-1	3
Cc1ccc(NS(=O)(=O)c2ccc3c(c2)oc(=O)n3C)cc1F	76*	56*	0.2	0.4	2	-3
Cc1ccc(S(=O)(=O)N(CC(=O)NCc2ccncc2)C2CCCCC2)cc1	93*	99*	0.1	0	.	.
CCN(CC)CCCNC(=O)c1cc(-c2ccc(Cl)c(Cl)c2)on1	6	-3	0.9	1	2	0
COc1ccc(/C=C2\CN(Cc3ccccc3)C/C(=C\c3ccc(OC)cc3OC)C2=O)c(OC)c1	18	20	0.8	0.8	6	-4
CCOc1cc(-c2cc(-c3ccc(N)cc3)nc(N)c2C#N)ccc1O	89*	70*	0.1	0.3	4	-6
Cc1ccc(C(=O)COC(=O)c2cc(Cl)nc3ccccc23)cc1C	-104	21	2*	0.8	-10	14
CCCCn1cc(SCC(=O)O)c2ccccc21	33	4	0.7	1	-11	11
CCn1c(=O)c2cc(C(=O)Nc3cc(C)on3)sc2c2ccccc21	-113	-4	2.1*	1	26	-27
Cc1noc(C)c1COc1cccc(C(=O)OCC(=O)N2CC(=O)Nc3ccccc32)c1	63*	59*	0.4	0.4	-6	8
Cc1sc2c(c1C)CN(C1CC(C)(C)NC(C)(C)C1)CN2C(=O)c1ccco1	3	5	1	1	-8	9
CCc1ccccc1N(C)C(=O)CCc1nc(-c2ccc(C)cc2)no1	63*	46	0.4	0.5	-9	11
Cc1ccc(NC(=O)CSc2nc3ccccc3c(=O)n2CCCC(=O)N2CCCC2)cc1	44	55*	0.6	0.5	-2	2
Cn1c(SCC(=O)N2CCc3ccccc32)nnc1C1CC1	8	76*	0.9	0.2	-6	7
Cc1nn(CC(=O)NCCc2ccccc2)c(=O)c2ccccc12	-21	46	1.2	0.5	2	-3
CCC(C)(C)n1nnnc1C(C(C)C)N(Cc1ccco1)Cc1cc2cc3c(cc2[nH]c1=O)OCO3 (configuration not stated)	-1	33	1	0.7	4	-5
SMILES	CYP2C9 inhib	CYP2C19 inh	CYP2C9 act	CYP2C19 activ	sEH inh	sEH activator
O=C(Nc1ccc(OCC(=O)N2CCC(Cc3ccccc3)CC2)cc1)c1ccco1	87*	95*	0.1	0.1	16	-17
CC(NC(=O)c1ccccc1Br)c1nnc(SCc2ccc([N+](=O)[O-])cc2)n1C (configuration not stated)	-2	-7	1	1.1	15	-13
Cc1cc(C)nc(Sc2ccc3nnc(C(F)(F)C(F)(F)C(F)(F)F)n3n2)n1	63*	58*	0.4	0.4	-2	2
O=[N+]([O-])c1cccc(C(=Nc2ccc(Cl)cc2)NO)c1	71*	88*	0.3	0.1	-1	-1
COc1ccc(CCNC(=O)CSc2nnc(-c3ccc(F)cc3)o2)cc1OC	63*	46	0.4	0.5	21	-20
CC1(C)Cc2c(C#N)c(SCc3ccccc3)nc(N3CCOCC3)c2CO1	88*	23	0.1	0.8	.	.
COc1cc(CNCc2ccncc2)cc(Br)c1OCc1ccccc1F	91*	86*	0.1	0.1	7	-4
Cc1ccc2oc3c(c(=O)c2c1)C(c1cccc(Br)c1)N(Cc1ccco1)C3=O (configuration not stated)	20	9	0.8	0.9	6	-7
N#Cc1cc2c(nc1SCc1ccncc1)CCC2	87*	100*	0.1	0	-14	13
O=C(Nc1ccc(Oc2ccc(Cl)cc2)cc1)c1ncn[nH]1	3	54*	1	0.5	.	.
COc1ccc(OC)c(NC(=O)C2CCN(c3nc(C)cc(C)n3)CC2)c1	-33	13	1.3	0.9	-8	8
O=C1CCC(C(=O)OCc2ccccc2)N1 (configuration not stated)	-1	2	1	1	-22	26
O=C(CN1CCN(S(=O)(=O)c2ccccc2)CC1)NC(=O)NC1CCCCC1	74*	55*	0.3	0.5	3	0
O=C(Nc1ccc(F)c(Cl)c1)c1ccc2c(=O)n3c(nc2c1)CCCCC3	8	3	0.9	1	32	-32
COCCNCCCCOc1c(Cl)cc(C)cc1Br	-8	17	1.1	0.8	1	-1
Cn1c(SCC(=O)N2CCN(Cc3ccccc3)CC2)nnc1-c1ccncc1	13	2	0.9	1	5	-2
O=C(NCc1ccc(F)cc1)c1cc2c(s1)CCCC2	53*	36	0.5	0.6	30	-30
Cc1ccnc(SCCn2c(N3CCN(Cc4ccccc4)CC3)nc3c2c(=O)[nH]c(=O)n3C)n1	78*	83*	0.2	0.2	-8	10
COc1cc(OC)cc(C(=O)N2CCN(C3CCN(Cc4ccccc4)CC3)CC2)c1	-32	-4	1.3	1	-5	6
Cc1ccc(OCCCn2cc(C#N)c3ccccc32)cc1	.	.	.	.	-8	11
COc1ccc(CC(=O)NNC(=S)Nc2ccccc2)cc1Br	37	74*	0.6	0.3	19	-16
COc1ccc(CN2CCN(c3ccccn3)CC2)c(OC)c1	16	46	0.8	0.5	.	.
COCCCNC(=O)CCCn1c(=O)c2ccccc2n(CC(=O)Nc2c(C)cccc2C)c1=O	42	-1	0.6	1	.	.
CC1CCC(NCc2ccco2)CC1 (configuration not stated)	-12	-20	1.1	1.2	2	0

Assay outcomes as filed in PubChem BioAssay.
